Bioassay records deposited in PubChem BioAssay by National Center for Advancing Translational Sciences (NCATS).
An excerpt weighted towards active compounds, which were near 5.8% of everything screened.
RORgamma inh – qHTS for inhibitors of ROR gamma transcriptional activity; Nuclear receptor ROR-gamma (Mus musculus), P51450; Drosophila S2 Gal4-RORgamma UAS-luciferase reporter, 20 h; Potency, µM (series often up to 53.6 µM), without a hit: at the highest dose activity change, negative = inhibition, most hits filed as inhibitors; 310,000 tested, 5.4% active; AID 2551, 2010; also: potency is read from the fitted curve at half-maximal effect; % is scaled to controls: 0 for no effect and ±100 for the full control effect; nearly all actives have a fitted effect of over 60% in size
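Stable Schneider cell line, Gal4 DNA-binding domain fused to ROR gamma, UAS-luciferase. Cmpd 1 hr RT → CuSO4 700 uM final → 20 hr RT → luciferase reagent 10 min → luminescence.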
TRPV1 agonist – HTS Assay for Compounds that Act as Agonists of the Vanilloid Receptor 1; 320,000 tested, 0.19% active; TRPV1-expressing cells, Fluo-8 calcium influx, agonist mode; AID 540275, 2011; Transient receptor potential cation channel subfamily V member 1 (Homo sapiens), Q8NER1; activation, % at 8.33 µM; in the data active = activation above about 80%; inconclusive = between about 30% and that limit; also: 0% is about no effect
Target sequence (Q8NER1 whole entry, looked up): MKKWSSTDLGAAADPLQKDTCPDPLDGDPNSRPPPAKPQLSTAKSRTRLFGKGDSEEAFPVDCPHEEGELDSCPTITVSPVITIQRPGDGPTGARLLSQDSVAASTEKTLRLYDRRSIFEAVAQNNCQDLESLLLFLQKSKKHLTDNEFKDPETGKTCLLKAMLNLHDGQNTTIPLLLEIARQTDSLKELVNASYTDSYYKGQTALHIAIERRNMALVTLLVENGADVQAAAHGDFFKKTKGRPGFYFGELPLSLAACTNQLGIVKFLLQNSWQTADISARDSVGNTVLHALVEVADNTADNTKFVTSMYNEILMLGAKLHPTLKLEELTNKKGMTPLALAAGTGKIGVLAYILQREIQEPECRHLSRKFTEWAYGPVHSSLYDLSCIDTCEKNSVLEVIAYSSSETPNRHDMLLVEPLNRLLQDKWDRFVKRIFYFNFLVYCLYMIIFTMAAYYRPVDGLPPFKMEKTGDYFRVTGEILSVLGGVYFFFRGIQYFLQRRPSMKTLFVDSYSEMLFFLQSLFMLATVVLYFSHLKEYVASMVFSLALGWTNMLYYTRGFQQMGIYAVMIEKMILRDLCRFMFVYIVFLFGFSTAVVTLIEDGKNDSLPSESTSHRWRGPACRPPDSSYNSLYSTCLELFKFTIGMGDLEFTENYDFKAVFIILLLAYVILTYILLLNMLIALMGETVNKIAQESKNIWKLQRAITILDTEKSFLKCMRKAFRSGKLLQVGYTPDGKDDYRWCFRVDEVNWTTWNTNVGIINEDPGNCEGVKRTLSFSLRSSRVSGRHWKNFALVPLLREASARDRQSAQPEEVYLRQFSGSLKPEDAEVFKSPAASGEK
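Fluo-8 calcium influx in TRPV1-expressing cells, kinetic read (ex 480/em 520 nm). Compound added and read 3 min for agonist activity, followed by capsaicin at EC20 final and 2 min further read for enhancement.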
VP16 counter – VP16 counterscreen qHTS for inhibitors of ROR gamma transcriptional activity | Drosophila S2 Gal4-VP16 UAS-luciferase, luminescence, 20 h | Potency, µM (highest dose often 53.6 µM), for inactives: at the top dose activity, negative = inhibition, actives largely listed as inhibitors | 310,000 tested, 3.5% active | AID 2546, 2010;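 also: Gal4-VP16 expression switched on by copper sulfate through the metallothionein promoter; potency is read from the fitted curve at half-maximal effect; % is scaled to controls: 0 for no effect and ±100 for the full control effect; nearly all actives have a fitted effect of over 50% in size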
TRPV1 potentiator – HTS Assay for Compounds that Act as Potentiators of the Vanilloid Receptor 1; TRPV1-expressing cells, Fluo-8 calcium influx, capsaicin EC20 potentiation; potentiation, % at 8.33 µM; 320,000 tested, 0.02% active; AID 540277, 2011; in the data active = potentiation above about 80%; inconclusive = between about 30% and that limit; also: 0% is about no effect
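Fluo-8 calcium influx in TRPV1-expressing cells, kinetic read (ex 480/em 520 nm). Compound added and read 3 min for agonist activity, followed by capsaicin at EC20 final and 2 min further read for enhancement.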
uPA surface inh – qHTS for Inhibitors of Cell Surface uPA Generation; cell surface uPA generation assay, qHTS; 330,000 tested, 0.31% active; AID 540303, 2011; Potency, µM (series often up to 38.3 µM), without a hit: at the top dose activity change, negative = inhibition, hits mostly inhibitors; active = well fitted inhibition curve with a large enough effect; inconclusive = small, poorly fitted or top-dose-only effect; inactive = no such curve, though single readings can be large or run the other way; tested in mouse RAW 264.7 cells; also: potency is read from the fitted curve at half-maximal effect; % is scaled to controls: 0 for no effect and ±100 for the full control effect; nearly all actives have a fitted effect of over 55% in size
The depositor's hits bear a star; ? = inconclusive; nt = no result given; ! = a repeat was not active; [ ] = another dose, or the depositor's remark. Unless noted, calls follow the shape of the dose curve; as a rule, active = well fitted curve in the direction sought with a large enough effect; inconclusive = small, poorly fitted or top-dose-only effect, or another doubt; inactive = no such curve, though single readings can be large; an effect the other way counts as inactive or inconclusive.

SMILES | RORgamma inh | TRPV1 agonist | VP16 counter | TRPV1 potentiator | uPA surface inh
CC(C)(C)Nc1nc(NN)nc(NC(C)(C)C)n1 | 7.1µM* | -6 | 20µM* | 10 | -5%
CC(C1CC2CCC1C2)N1CC(O)=C(c2nc3ccccc3[nH]2)C1=N (stereo unspecified) | 8.9µM* | 15 | ? | -18 | 2%
NC(=S)N/N=C/c1ccc(-c2cc(Cl)c(Cl)cc2Cl)o1 | 0.56µM* | 2 | 1.1µM* | -13 | -6%
C=CCn1c(O)c(N=Nc2nc3ccccc3c(=O)n2-c2ccccc2)c2ccccc21 | ? | 0 | -24% | 5 | -2%
C/C=C\C1=C(CO)C(=O)C2O[C@]2(CC=C(C)C)C1=O (stereo partly specified) | 8%[10 µM] | nt | -3%[10 µM] | nt | nt
Cc1cc(NC(=S)Nc2ccc(C)c(Cl)c2)n[nH]1 | 0.35µM* | -5 | 1µM* | 2 | 6%
Cc1ccc(/C=C2\SC(=S)N(CC3CCCO3)C2=O)o1 (stereo unspecified) | 13µM* | -3 | ? | 15 | 2%
CCCNC(=O)CCC(=O)Nc1ncc(-c2ccc(C)cc2)n1C | 3.5µM* | 2 | 5.6µM* | 2 | 0%
O=C(Nc1nc2c(Cl)cccc2s1)C1CC1 | 38% | 6 | -3% | -2 | -13%
CNC(=O)[C@@H]1C[C@H]1[C@@H](NC(=O)OCc1ccccc1)c1ccccc1 | 13µM*! | 25 | 5% | -13 | -8%
Cc1cccc2c1-c1sc(C(=O)Nc3nccs3)cc1CO2 | 4.5µM* | 30 | 5.6µM* | 0 | -2%
O=C(CNc1cccc2ccccc12)N/N=C/c1ccc(C(=O)O)cc1 | 17% | -1 | 1% | 2 | 4%
CC1CC(=O)C(C(C2=C(O)CC(C)CC2=O)c2ccccc2)=C(O)C1 (stereo unspecified) | nt | nt | nt | nt | -12%
C/C(=N\NC(=O)c1ccc(NS(=O)(=O)c2cccs2)cc1)c1cccs1 | ? | 2 | 9% | 1 | 4%
Cc1ccc(Cl)cc1NC(=O)c1ccccc1OCC(=O)Nc1ccc(Cl)cc1 | ? | -12 | 11µM* | ? | 4%
O=C(Nc1ccc(Br)cc1)c1cccc(-n2cnnn2)c1 | ? | 3 | -4% | 15 | -2%
Cc1ccsc1/C=N/NC(=O)c1nnn(-c2nonc2N)c1-c1ccccc1 | 7.1µM* | -2 | 20µM* | 5 | 1%
CCC(=O)N1CCN(c2nc(-c3ccccc3)c3c(c2C#N)CCCC3)CC1 | 18% | 102* | 9% | -1 | -6%
COc1ccc(CNC(=S)N/N=C(/C)c2ccccc2)cc1 | 8.9µM* | 8 | ? | 1 | -5%
CC(C)(C)C(=O)Cn1c(=N)n(Cc2ccccc2)c2ccccc21 | ? | 16 | -9% | 20 | 3%
Oc1c(Cl)cc(Cl)cc1C=Nc1ccc2c(c1)OCCO2 | 14µM* | -2 | -20% | -7 | -4%
CC(C)COc1ccc(C(=O)Nc2ncn[nH]2)cc1 | 2.8µM* | -8 | 3.5µM* | -3 | 2%
C/C(=N\NC(=O)c1ccccc1[N+](=O)[O-])c1ccc(Br)s1 | 19% | 18 | -11% | -1 | -2%
COC(=O)NNC(=S)Nc1ccc(Br)cc1 | 14µM* | 2 | -15% | 4 | -6%
CCCCn1c(-c2cccc3ccccc23)nc2cc3[nH]c(=O)c(C(C)C)nc3cc21 | 3% | 2 | -4% | 8 | 6%
SMILES | RORgamma inh | TRPV1 agonist | VP16 counter | TRPV1 potentiator | uPA surface inh
CCCN(CCC)S(=O)(=O)c1ccc(C(=O)Nc2cc3oc4ccccc4c3cc2OC)cc1 | 9% | -9 | ? | -7 | 5%
O=C(N[C@@H](Cc1ccccc1)C(=O)OCc1ccccc1)c1nc[nH]c1C(=O)N1CCc2ccccc2C1 | 13µM* | 2 | ? | 2 | -23%
Cc1ccccc1NC(=S)N1CCCC1 | -33% | -7 | -5% | 7 | 5%
O=C(NCCCN1CCCC1)c1ccc2c(c1)N(Cc1cccc(Cl)c1)C(=O)c1ccccc1S2=O (stereo unspecified) | -2% | 0 | 3% | 3 | -25%
O=C(NCc1ccco1)c1cc2ccc(O)cc2oc1=O | 10µM* | 8 | 10µM* | 8 | 0%
Cc1ccccc1C(=O)NCC(=O)OC1CCCCC1=O (stereo unspecified) | nt | -1 | nt | 2 | -1%
N/C(=N\OC(=O)CC1CCCCC1)c1ccc([N+](=O)[O-])cc1 | 1% | 2 | 35µM* | -9 | -4%
Cc1c(Cl)cccc1N1C(=O)CC(N(O)c2ccccc2)C1=O (stereo unspecified) | 17% | 0 | -18% | 17 | 2%
Cn1c(NC(=O)c2ccc(Br)o2)cc(=O)n(C)c1=O | 13µM* | -1 | 3% | -5 | 0%
COc1ccccc1NC(=S)NC(C)=O | 11µM* | 1 | -6% | 0 | -7%
O=C(Nc1ccc(N2CCOCC2)nc1N1CCOCC1)c1cccc(C(F)(F)F)c1 | 25% | 18 | 9% | -15 | 2%
CN(C)CCCN(C(=O)c1ccc([N+](=O)[O-])s1)c1nc2cc3c(cc2s1)OCCO3 | 13µM* | -2 | ? | 0 | ?
CN(C(=O)COC(=O)C1CCN(S(=O)(=O)c2ccc3c(c2)OCCO3)CC1)C1CCS(=O)(=O)C1 (stereo unspecified) | nt | 1 | nt | -1 | -13%
CC(/C=N/NC(=O)c1n[nH]c2c1CCC2)=C\c1ccccc1 | -13% | 3 | -4% | -4 | -13%
S=c1[nH]nc(-c2ccccn2)n1/N=C/c1ccc(Cl)cc1 | 13µM* | 0 | -19% | 15 | -2%
CC(C)CCC1(CCNC(=O)c2cccs2)CCOC(C)(C)C1 (stereo unspecified) | ? | 83* | -23% | 15 | 2%
C/C(=N/NC(=O)CNC(=O)C1COc2ccccc2O1)c1cccc(O)c1 (stereo unspecified) | 15% | 2 | 1% | -4 | 0%
Cc1cc(C)cc(N=Cc2ccc([N+](=O)[O-])s2)c1 | ? | 2 | 18µM* | 13 | 16%
COc1cc(/C=N/NC(=O)C2COc3ccccc3O2)cc(OC)c1OC (stereo unspecified) | 24% | 0 | 7% | 12 | 2%
C/C(=N\NC(=S)NCc1ccccc1)c1ccc(C(C)(C)C)cc1 | 1µM* | 11 | 1.4µM* | 0 | 7%
Cc1nc2ccccc2c(=O)n1/N=C/c1cc(Br)ccc1O | 13µM* | 3 | ? | -2 | -2%
COc1cc(OC)cc(-c2n[nH]c(=S)n2-c2ccc3c(c2)OCO3)c1 | 5.6µM* | -2 | ? | -1 | -4%
c1cnc(N2CCN(c3nc4ccccc4n4cnnc34)CC2)nc1 | 20% | 11 | -15% | -7 | nt
FC(F)(F)Sc1ccc(NC(=S)NCc2ccccc2)cc1 | 13µM* | ? | ? | -23 | -30%
Cc1cc(C)nc(-n2nc(C)cc2NC(=O)CN2CCCC(C)C2)n1 (stereo unspecified) | 0.71µM* | 23 | 5.6µM* | -11 | -13%
